This is part of a sample that, as a whole, favours compounds with a hit. Of some 83,000 tested, about 20% had one in any assay.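 Testing used 96-well plates and a 48-hour single-concentration exposure. Example: -40 means 40% of the starting cells died.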 A number with no mark means an inactive call. The source made the active and inactive calls. Rule for the calls: active = growth percent below 10; inactive = the rest.

The values below come from PubChem BioAssay (NCI).

Some test systems named below: NCI-H23 lung; NCI-H226 lung; NCI-H322M lung; HOP-62 NSCLC; NCI-H460 lung; HOP-92 NSCLC; NCI-H522 lung; A549/ATCC NSCLC; 786-0 renal; COLO 205 colon.
What all share (assay): NCI-60 one-dose screen, 48 h (100 = growth as untreated, 0 = no growth, -100 = all killed)
Common to all, as to conditions: 10 µM unless noted

For the compound `COc1ccc(-c2cc(C(=O)N3N=C(c4ccc(N)cc4)CC3c3ccc(OC)cc3)c3cc(OC)ccc3n2)cc1` (stereo not given), the growth was 48.6% with NCI-H23 lung; 94.9% with NCI-H226 lung; 93.3% in the assay on NCI-H322M lung; 60.1% in the assay on HOP-62 NSCLC; 85.4% in the assay on NCI-H460 lung; 56% in the assay on HOP-92 NSCLC. The growth in the assay on NCI-H522 lung is 29.5%; with A549/ATCC NSCLC, 76.6%; in the assay with 786-0 renal, 18.9%; in the assay with COLO 205 colon, 96.3%.

Turning to `N#Cc1nc(-c2ccccc2)oc1S(=O)(=O)NCC(c1ccc(Cl)cc1)N1CCCCC1` (stereo not given), the growth was 78.5% in the assay on NCI-H23 lung; 117% in the assay on NCI-H226 lung; 85.3% in the assay on NCI-H322M lung; 96.3% in the assay with HOP-62 NSCLC; 77.2% in the assay on NCI-H460 lung; 79.4% in the assay on HOP-92 NSCLC. Moreover, the growth in the assay with NCI-H522 lung was -18.3% (active); in the assay with A549/ATCC NSCLC it was 89.2%; with 786-0 renal, 87.1%; in the assay with COLO 205 colon it was 79.3%.

Regarding `O=C1C(=O)c2c(nc3ccc(C(F)(F)F)cn23)-c2ccccc21`, the growth in the assay with NCI-H23 lung is -30.8% (active); in the assay on NCI-H226 lung, -96.6% (active); in the assay on NCI-H322M lung, -94.8% (active); in the assay on HOP-62 NSCLC it was -97.5% (active); in the assay on NCI-H460 lung, -64.8% (active); in the assay with HOP-92 NSCLC, -77.9% (active). The growth was -72.4% (active) with NCI-H522 lung, -51.4% (active) in the assay on A549/ATCC NSCLC, -80.8% (active) in the assay on 786-0 renal and -78.9% (active) in the assay on COLO 205 colon.

`COc1ccc2c(c1)Oc1nc(N)c(C#N)c(N)c1C2Sc1ccc(SC)cc1` (stereo not given): the growth in the assay on NCI-H23 lung is 44.1%; in the assay with NCI-H226 lung, 75.6%; in the assay with NCI-H322M lung, 77.4%; in the assay with HOP-62 NSCLC, 100%; with NCI-H460 lung, 58%; in the assay with HOP-92 NSCLC it was 18.4%. Also, the growth in the assay on NCI-H522 lung was -81.5% (active); in the assay with A549/ATCC NSCLC it was 85.7%; in the assay on 786-0 renal, 8.66% (active); with COLO 205 colon it was -3.1% (active).

As to `COc1cccc(NC(=O)Nc2ccc(Oc3ncnc4[nH]c(C)c(C)c34)cc2)c1`, the growth was 70.7% in the assay on NCI-H23 lung; 105% in the assay on NCI-H226 lung; 105% in the assay with NCI-H322M lung; 97.5% in the assay with HOP-62 NSCLC; 61.3% in the assay on NCI-H460 lung; 110% with HOP-92 NSCLC. In addition, the growth in the assay on NCI-H522 lung was 57.8%; in the assay on A549/ATCC NSCLC, 79.7%; in the assay on 786-0 renal, 109%; in the assay with COLO 205 colon it was 102%.

With `CCCCN(CCCC)CC(CN(CC)CC)OC(=O)Nc1ccccc1` (stereo not given), the growth was 72.2% with NCI-H23 lung; 103% in the assay on NCI-H226 lung; 85% with NCI-H322M lung; 75.4% in the assay on HOP-62 NSCLC; 105% with NCI-H460 lung; 75% in the assay with HOP-92 NSCLC. In addition, the growth was 74.7% in the assay on NCI-H522 lung, 92.9% with A549/ATCC NSCLC, 83% in the assay on 786-0 renal and 79.6% with COLO 205 colon.

In the case of `O=C1CC(c2ccc(O)c(O)c2)Oc2cc(O)c([C@@H]3O[C@H](CO)[C@@H](O)[C@H](O)[C@H]3O)c(O)c21` (stereo not given in full), the growth in the assay on NCI-H23 lung is 106%; in the assay with NCI-H226 lung, 98.9%; in the assay with NCI-H322M lung, 113%; in the assay on HOP-62 NSCLC, 105%; in the assay on NCI-H460 lung it was 99.1%; in the assay with HOP-92 NSCLC, 113%. Besides, the growth was 100% with NCI-H522 lung, 94.8% with A549/ATCC NSCLC, 99.5% in the assay on 786-0 renal and 108% in the assay on COLO 205 colon.

For `FC(F)(F)c1ccc2c(Nc3cccc(C4CC(c5ccccc5)=NN4c4ccc(Cl)cc4)c3)ccnc2c1` (stereo not given), the growth is 61% with NCI-H23 lung; 68.1% in the assay on NCI-H226 lung; 68.7% in the assay on NCI-H322M lung; 60.2% in the assay on HOP-62 NSCLC; 59.1% with NCI-H460 lung; 47.5% in the assay on HOP-92 NSCLC. The growth with NCI-H522 lung was 50.2%; with A549/ATCC NSCLC, 72.4%; with 786-0 renal, 77.1%; in the assay on COLO 205 colon it was 58.1%.

`Cc1ccc(CS/C(=C\c2ccc([N+](=O)[O-])cc2)C(=O)c2ccc(F)cc2)cc1`: the growth with NCI-H23 lung is 57.2%; with NCI-H226 lung it was 67%; in the assay with NCI-H322M lung, 103%; in the assay on HOP-62 NSCLC, 83.4%; in the assay with NCI-H460 lung, 82.3%; in the assay with HOP-92 NSCLC, 96.2%. In addition, the growth in the assay on NCI-H522 lung is -5.69% (active); in the assay with A549/ATCC NSCLC it was 85%; in the assay with 786-0 renal, 76.9%; in the assay with COLO 205 colon, 54.2%.

Regarding `COc1cc2nc3c(=O)n(CCN(C)C)cnn3c(=O)c2cc1OC`, the growth in the assay with NCI-H23 lung is 95.9%; with NCI-H226 lung it was 103%; in the assay with NCI-H322M lung it was 95.2%; with HOP-62 NSCLC it was 101%; in the assay with NCI-H460 lung, 105%; with HOP-92 NSCLC, 100%. Besides, the growth is 89% with NCI-H522 lung, 105% with A549/ATCC NSCLC, 105% with 786-0 renal and 102% in the assay with COLO 205 colon.

As to `O=C(NC[C@H](O)CN1CCc2ccccc2C1)c1cc(NC2COC2)ncn1`, the growth was 99.7% in the assay with NCI-H23 lung; 108% in the assay with NCI-H226 lung; 93.6% in the assay on NCI-H322M lung; 92.8% in the assay on HOP-62 NSCLC; 97.8% in the assay with NCI-H460 lung; 112% in the assay on HOP-92 NSCLC. In addition, the growth in the assay on NCI-H522 lung was 92%; in the assay on A549/ATCC NSCLC, 93.4%; in the assay with 786-0 renal, 92%; in the assay on COLO 205 colon it was 92.4%.

`O=C(/C(=C/c1ccc([N+](=O)[O-])cc1)SCc1ccccc1)c1ccc(Cl)cc1`: the growth with NCI-H23 lung was 70.9%; with NCI-H226 lung, 68.4%; with NCI-H322M lung, 105%; in the assay on HOP-62 NSCLC, 80.3%; in the assay with NCI-H460 lung it was 87.4%; with HOP-92 NSCLC, 71.1%. In addition, the growth in the assay with NCI-H522 lung was 41.4%; in the assay on A549/ATCC NSCLC it was 82.7%; with 786-0 renal, 86.9%; in the assay on COLO 205 colon it was 70.3%.

As for `COC(=O)[C@]1(C)CCC[C@]2(C)[C@H]3C[C@H]4C(C(C)C)=C[C@]3(CC[C@H]21)[C@@H]1C(=O)N(CCC#N)C(=O)[C@@H]14`, the growth was 93.7% with NCI-H23 lung; 81.9% in the assay with NCI-H226 lung; 109% in the assay on NCI-H322M lung; 89.9% in the assay with HOP-62 NSCLC; 101% in the assay with NCI-H460 lung; 81.1% in the assay with HOP-92 NSCLC. Moreover, the growth in the assay on NCI-H522 lung was 75.3%; with A549/ATCC NSCLC, 86%; in the assay on 786-0 renal, 99.7%; in the assay on COLO 205 colon it was 94.7%.
